The results in this text go back to PubChem BioAssay (NCI).

About 83,000 compounds went through this panel and 20% of them were active in at least one assay; those are over-represented in the sample as a whole.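 Single-dose data. Exposure time 48 hours. Values below 10 considered active.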 A number with no mark means an inactive call. Active and inactive are the calls of the source.

Some test systems named below: NCI-H23 lung; NCI-H226 lung; NCI-H322M lung; HOP-62 NSCLC; NCI-H460 lung; HOP-92 NSCLC; NCI-H522 lung; A549/ATCC NSCLC; 786-0 renal; DU-145 prostate; K-562 leukemia; MALME-3M melanoma; MDA-MB-231 breast; RXF 393 renal; SF-268 CNS; SF-295 CNS; SF-539 CNS; UACC-257 melanoma; M14 melanoma; COLO 205 colon.
Common to all, as to assay: NCI-60 one-dose screen, 48 h (100 = growth as untreated, 0 = no growth, -100 = all killed)
Holding throughout (conditions): 10 µM unless noted

As for `COCN1CCC2N(COC)CCC3N(COC)CCC1N23` (configuration not stated), the growth in the experiment on NCI-H23 lung was 105%; in the experiment with NCI-H226 lung it was 111%; in the experiment with NCI-H322M lung, 124%; in the experiment with HOP-62 NSCLC it was 107%; in the experiment with NCI-H460 lung it was 109%; in the experiment with HOP-92 NSCLC it was 96.3%. For the same compound, the growth in the experiment with NCI-H522 lung is 107%; in the experiment on A549/ATCC NSCLC it was 97.1%; in the experiment on 786-0 renal it was 109%; with DU-145 prostate, 111%; in the experiment with K-562 leukemia, 111%; in the experiment on MALME-3M melanoma it was 134%. For the same compound, the growth in the experiment on MDA-MB-231 breast was 94.1%; in the experiment with RXF 393 renal, 112%; in the experiment on SF-268 CNS, 104%; in the experiment with SF-295 CNS it was 113%; in the experiment with SF-539 CNS, 101%; in the experiment with UACC-257 melanoma, 98.8%. The growth in the experiment on M14 melanoma was 98%.
For the compound `CNS(=O)(=O)c1n[nH]nc1-c1cc(C(C)(C)C)c(O)c(C(C)(C)C)c1`, the growth with NCI-H23 lung was 105%; in the experiment on NCI-H226 lung, 104%; in the experiment on NCI-H322M lung, 102%; with HOP-62 NSCLC it was 84.7%; in the experiment with NCI-H460 lung, 109%; in the experiment on HOP-92 NSCLC, 80.2%. Further, the growth in the experiment with A549/ATCC NSCLC was 89.5%; in the experiment on 786-0 renal, 91.2%; in the experiment with COLO 205 colon, 103%; in the experiment on DU-145 prostate it was 110%; with K-562 leukemia, 98.7%; with MALME-3M melanoma it was 88.3%. The growth in the experiment with MDA-MB-231 breast is 103%; in the experiment with RXF 393 renal, 114%; in the experiment on SF-268 CNS it was 99.3%; in the experiment with SF-295 CNS, 92.4%; with SF-539 CNS it was 99.4%; in the experiment with UACC-257 melanoma, 84.7%. In addition, the growth in the experiment with M14 melanoma is 95.9%.
With `Cc1ccc(NS(=O)(=O)c2ccc3c(c2)C(=O)CC(c2ccc(C(=O)C(C)C)cc2)N3)cc1C` (configuration not stated), the growth with NCI-H23 lung is 44.1%; in the experiment on NCI-H226 lung it was 57.7%; with NCI-H322M lung it was 67.2%; with HOP-62 NSCLC, 69.1%; with NCI-H460 lung, 53.9%; with HOP-92 NSCLC, 67.9%. Also, the growth with A549/ATCC NSCLC is 52.4%; in the experiment with 786-0 renal, 86.3%; with COLO 205 colon, 59.4%; with DU-145 prostate it was 83.5%; with K-562 leukemia, 39.7%; with MALME-3M melanoma, 51.1%. Further, the growth with MDA-MB-231 breast is 78.5%; in the experiment on RXF 393 renal it was 75.3%; in the experiment with SF-268 CNS, 68%; in the experiment on SF-295 CNS it was 37.7%; in the experiment with SF-539 CNS, 71.5%; in the experiment with UACC-257 melanoma it was 43.1%. The growth with M14 melanoma is 73%.
For the compound `CN(C)CC1C(=O)O[C@H]2[C@H]1CC/C(COC(=O)c1cc3ccccc3[nH]1)=C\CC[C@@]1(C)O[C@@H]21` (some centres not stated), the growth in the experiment on NCI-H23 lung was 18.5%; with NCI-H226 lung, 23.8%; in the experiment with NCI-H322M lung it was 86.7%; in the experiment on HOP-62 NSCLC, 43.4%; with NCI-H460 lung it was 17.6%; in the experiment on HOP-92 NSCLC, -63.8% (active). In addition, the growth in the experiment on A549/ATCC NSCLC was 11.5%; in the experiment with 786-0 renal it was -81.6% (active); in the experiment on COLO 205 colon, -63.9% (active); in the experiment with DU-145 prostate, -17.7% (active); in the experiment on K-562 leukemia, -11.4% (active); with MALME-3M melanoma, -44.2% (active). Also, the growth with MDA-MB-231 breast is -41.2% (active); with RXF 393 renal, -72.2% (active); in the experiment with SF-268 CNS it was -59.7% (active); with SF-295 CNS, 32.4%; in the experiment with SF-539 CNS, -37.7% (active); with UACC-257 melanoma, -86% (active). Besides, the growth with M14 melanoma was -62.3% (active).
`CCCCn1c(=O)c2c(nc(NCCc3ccc(O)c(O)c3)n2CCC)n(CCCC)c1=O`: the growth in the experiment on NCI-H23 lung was 87.1%; with NCI-H226 lung it was 87.7%; in the experiment on NCI-H322M lung, 94.2%; in the experiment with HOP-62 NSCLC it was 96.8%; in the experiment on NCI-H460 lung, 92.9%; with HOP-92 NSCLC, 69.8%. Moreover, the growth in the experiment on A549/ATCC NSCLC is 76.9%; with 786-0 renal, 81.3%; with COLO 205 colon, 70.3%; in the experiment on DU-145 prostate, 74.8%; in the experiment with K-562 leukemia, 37.7%; in the experiment on MALME-3M melanoma it was 101%. For the same compound, the growth with MDA-MB-231 breast is 58.6%; with RXF 393 renal, 66.3%; in the experiment with SF-268 CNS, 74.6%; in the experiment with SF-295 CNS, 94.7%; with SF-539 CNS it was 87.7%; in the experiment on UACC-257 melanoma it was 89.6%. Also, the growth in the experiment on M14 melanoma was 75.9%.
For `N#Cc1c(-c2cccc(Cl)c2)cc(-c2cccc(Cl)c2)[nH]c1=O`, the growth with NCI-H23 lung is 79.8%; in the experiment on NCI-H226 lung, 94%; in the experiment with NCI-H322M lung it was 87.2%; with HOP-62 NSCLC, 71.3%; in the experiment with NCI-H460 lung, 77.1%; in the experiment with HOP-92 NSCLC, 44%. Moreover, the growth with A549/ATCC NSCLC is 61.9%; with 786-0 renal, 87.6%; with DU-145 prostate it was 96.5%; in the experiment with K-562 leukemia, 27.1%; with MALME-3M melanoma it was 69%; in the experiment on MDA-MB-231 breast it was 90.5%. The growth is 82.1% with RXF 393 renal; 83.4% in the experiment on SF-268 CNS; 83.7% in the experiment on SF-295 CNS; 82.7% with SF-539 CNS; 90.2% in the experiment on UACC-257 melanoma; 57.9% with M14 melanoma.
Regarding `CC1(C)CC[C@]2(C(=O)N3CCOCC3)CC[C@]3(C)C(=CC[C@@H]4[C@@]5(C)CC[C@H](OC(=O)c6cccnc6)C(C)(C)[C@@H]5CC[C@]43C)[C@@H]2C1`, the growth in the experiment with NCI-H23 lung was 68.9%; in the experiment with NCI-H226 lung, 50.1%; in the experiment on NCI-H322M lung it was 88.2%; in the experiment on HOP-62 NSCLC it was 78.7%; in the experiment on NCI-H460 lung it was 18.3%; with HOP-92 NSCLC, 66.4%. In addition, the growth in the experiment with NCI-H522 lung was 73.3%; in the experiment on A549/ATCC NSCLC, 47.3%; in the experiment on 786-0 renal, 62.4%; in the experiment with DU-145 prostate, 60.9%; in the experiment with K-562 leukemia it was 36%; in the experiment on MALME-3M melanoma, 88.6%. Also, the growth with MDA-MB-231 breast was 70.4%; with RXF 393 renal, 84.3%; in the experiment with SF-268 CNS, 71.1%; in the experiment on SF-295 CNS, 51.2%; in the experiment on SF-539 CNS, 71.5%; in the experiment with UACC-257 melanoma, 65.5%. Also, in the experiment on M14 melanoma, the growth was 72.8%.
